For 8 sequences, binding signal results are on record in publication PMC7862700, “An all-to-all approach to the identification of sequence-specific readers for epigenetic DNA modifications on cytosine”.

Test in all cases: DAPPL (digital affinity profiling via proximity ligation, sequencing); 10 mM Tris-HCl pH 7.5, 50 mM NaCl, 1 mM DTT, 4% glycerol, room temperature, 30 min; GST-TFs on glutathione beads, 16-mer random dsDNA library, 0.1% formaldehyde crosslink after washing; high values mean tight binding
Holding throughout (details): protein: recombinant; tags: N-terminal GST; dsDNA, one strand shown

The target in one assay is T1, FLI1 (Homo sapiens, UniProt Q01543 1-452).
T1 sequence: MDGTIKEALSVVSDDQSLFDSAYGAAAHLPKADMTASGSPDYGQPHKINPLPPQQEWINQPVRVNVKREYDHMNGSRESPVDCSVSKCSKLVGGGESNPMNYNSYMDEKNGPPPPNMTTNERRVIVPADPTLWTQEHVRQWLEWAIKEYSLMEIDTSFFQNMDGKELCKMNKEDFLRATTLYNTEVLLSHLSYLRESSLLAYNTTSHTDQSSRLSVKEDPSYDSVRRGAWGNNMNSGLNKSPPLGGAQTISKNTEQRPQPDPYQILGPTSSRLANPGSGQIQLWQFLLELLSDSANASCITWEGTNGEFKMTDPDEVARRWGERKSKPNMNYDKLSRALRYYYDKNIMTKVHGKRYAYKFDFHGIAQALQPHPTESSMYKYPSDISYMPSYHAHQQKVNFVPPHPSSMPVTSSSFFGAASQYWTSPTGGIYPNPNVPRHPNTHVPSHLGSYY
Put shortly:
(§1)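 Binding signal is given per hexamer as its read frequency for a factor divided by its frequency in the tag-only sample. GST-fused human transcription factors were expressed in yeast, captured on glutathione beads, barcoded with DNA and pooled with that sample, then incubated with 200 nmole of a 16-mer random double-stranded DNA library in Tris/NaCl/DTT/glycerol buffer for 30 min at room temperature. The pools were then washed, crosslinked, proximity-ligated, amplified by PCR and sequenced on an Illumina NextSeq500.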

The target of a further assay is T2, ELK1 (Homo sapiens, UniProt P19419 1-428).
T2 sequence: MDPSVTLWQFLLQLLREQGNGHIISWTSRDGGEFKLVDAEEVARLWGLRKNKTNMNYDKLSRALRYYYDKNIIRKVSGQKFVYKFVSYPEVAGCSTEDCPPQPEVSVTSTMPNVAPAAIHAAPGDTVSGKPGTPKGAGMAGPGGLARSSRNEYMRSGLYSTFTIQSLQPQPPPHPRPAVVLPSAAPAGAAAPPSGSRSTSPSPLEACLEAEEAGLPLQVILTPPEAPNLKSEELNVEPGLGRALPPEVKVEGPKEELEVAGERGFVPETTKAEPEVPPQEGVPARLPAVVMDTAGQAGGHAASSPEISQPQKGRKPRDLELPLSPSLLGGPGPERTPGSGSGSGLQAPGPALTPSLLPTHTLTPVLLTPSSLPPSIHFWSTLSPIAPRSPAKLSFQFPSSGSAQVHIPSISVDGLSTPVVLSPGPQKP
Put shortly: as §1

The next assay concerns the target T3, GABPA (Homo sapiens, UniProt Q06546 1-454).
T3 sequence: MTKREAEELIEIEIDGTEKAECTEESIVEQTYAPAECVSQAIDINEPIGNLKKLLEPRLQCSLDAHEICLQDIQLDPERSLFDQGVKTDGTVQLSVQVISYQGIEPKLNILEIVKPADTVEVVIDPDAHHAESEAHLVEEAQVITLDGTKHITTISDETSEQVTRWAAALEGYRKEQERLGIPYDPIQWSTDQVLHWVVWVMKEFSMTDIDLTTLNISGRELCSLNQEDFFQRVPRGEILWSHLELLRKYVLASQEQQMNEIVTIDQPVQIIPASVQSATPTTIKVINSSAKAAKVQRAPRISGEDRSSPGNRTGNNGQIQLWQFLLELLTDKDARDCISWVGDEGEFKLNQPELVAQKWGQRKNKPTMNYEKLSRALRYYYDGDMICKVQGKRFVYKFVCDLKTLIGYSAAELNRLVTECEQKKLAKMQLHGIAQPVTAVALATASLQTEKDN
Put shortly:
as §1

Another assay concerns the target T4, ERG (Homo sapiens, UniProt P11308 1-479).
T4 sequence: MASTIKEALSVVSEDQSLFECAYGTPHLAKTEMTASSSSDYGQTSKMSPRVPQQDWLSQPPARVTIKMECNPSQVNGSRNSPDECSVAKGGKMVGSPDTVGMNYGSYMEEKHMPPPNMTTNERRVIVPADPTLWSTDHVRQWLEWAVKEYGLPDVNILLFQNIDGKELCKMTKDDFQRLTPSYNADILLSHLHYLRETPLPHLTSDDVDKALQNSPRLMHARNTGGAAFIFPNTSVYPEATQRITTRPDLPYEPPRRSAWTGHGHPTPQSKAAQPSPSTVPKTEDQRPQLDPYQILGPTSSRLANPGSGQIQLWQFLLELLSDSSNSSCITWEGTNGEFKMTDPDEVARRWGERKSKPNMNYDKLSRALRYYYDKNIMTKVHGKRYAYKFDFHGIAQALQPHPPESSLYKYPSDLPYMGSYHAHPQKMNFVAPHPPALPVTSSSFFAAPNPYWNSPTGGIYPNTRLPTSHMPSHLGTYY
Put shortly: as §1

The target in a further assay is ELF1 (Homo sapiens, UniProt P32519 1-619). The gist of the method:
as §1

Another assay deals with T5, EHF (Homo sapiens, UniProt Q9NZC4 1-300).
T5 sequence: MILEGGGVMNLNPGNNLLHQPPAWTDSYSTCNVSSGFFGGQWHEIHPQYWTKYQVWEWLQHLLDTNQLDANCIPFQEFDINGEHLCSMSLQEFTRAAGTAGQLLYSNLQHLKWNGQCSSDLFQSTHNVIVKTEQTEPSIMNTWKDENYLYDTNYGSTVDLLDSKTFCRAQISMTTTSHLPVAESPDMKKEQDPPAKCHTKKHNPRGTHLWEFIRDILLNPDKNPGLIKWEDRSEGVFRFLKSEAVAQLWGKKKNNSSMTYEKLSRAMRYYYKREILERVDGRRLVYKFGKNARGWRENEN
The gist of the method: as §1

For another assay, the target named is SPI1 (Homo sapiens, UniProt P17947 1-270). Put shortly: as §1
The target of a further assay is SPIB (Homo sapiens, UniProt Q01892 1-262). Put shortly: as §1
Sequence of SPIB (Q01892 whole entry): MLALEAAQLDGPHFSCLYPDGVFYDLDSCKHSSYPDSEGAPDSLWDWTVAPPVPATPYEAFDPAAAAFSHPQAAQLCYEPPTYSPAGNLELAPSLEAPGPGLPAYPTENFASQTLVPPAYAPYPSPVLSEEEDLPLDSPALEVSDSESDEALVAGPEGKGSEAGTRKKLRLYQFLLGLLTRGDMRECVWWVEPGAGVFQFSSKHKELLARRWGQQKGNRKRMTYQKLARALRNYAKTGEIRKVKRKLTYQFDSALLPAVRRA
In another assay the target is T6, ELK3 (Homo sapiens, UniProt P41970 1-407).
T6 sequence: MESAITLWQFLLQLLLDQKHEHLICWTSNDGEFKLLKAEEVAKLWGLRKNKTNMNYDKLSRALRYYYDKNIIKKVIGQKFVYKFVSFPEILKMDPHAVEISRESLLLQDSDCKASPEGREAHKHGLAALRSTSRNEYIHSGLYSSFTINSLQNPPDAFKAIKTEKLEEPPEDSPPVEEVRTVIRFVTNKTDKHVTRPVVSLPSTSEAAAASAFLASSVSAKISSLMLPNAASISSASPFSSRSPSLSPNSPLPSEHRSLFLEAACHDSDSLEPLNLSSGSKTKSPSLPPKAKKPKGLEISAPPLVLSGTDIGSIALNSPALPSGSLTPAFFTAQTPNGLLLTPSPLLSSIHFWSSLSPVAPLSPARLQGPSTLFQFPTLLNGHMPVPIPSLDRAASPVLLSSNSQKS
Put shortly:
as §1

Sequence of ELF1 (P32519 whole entry): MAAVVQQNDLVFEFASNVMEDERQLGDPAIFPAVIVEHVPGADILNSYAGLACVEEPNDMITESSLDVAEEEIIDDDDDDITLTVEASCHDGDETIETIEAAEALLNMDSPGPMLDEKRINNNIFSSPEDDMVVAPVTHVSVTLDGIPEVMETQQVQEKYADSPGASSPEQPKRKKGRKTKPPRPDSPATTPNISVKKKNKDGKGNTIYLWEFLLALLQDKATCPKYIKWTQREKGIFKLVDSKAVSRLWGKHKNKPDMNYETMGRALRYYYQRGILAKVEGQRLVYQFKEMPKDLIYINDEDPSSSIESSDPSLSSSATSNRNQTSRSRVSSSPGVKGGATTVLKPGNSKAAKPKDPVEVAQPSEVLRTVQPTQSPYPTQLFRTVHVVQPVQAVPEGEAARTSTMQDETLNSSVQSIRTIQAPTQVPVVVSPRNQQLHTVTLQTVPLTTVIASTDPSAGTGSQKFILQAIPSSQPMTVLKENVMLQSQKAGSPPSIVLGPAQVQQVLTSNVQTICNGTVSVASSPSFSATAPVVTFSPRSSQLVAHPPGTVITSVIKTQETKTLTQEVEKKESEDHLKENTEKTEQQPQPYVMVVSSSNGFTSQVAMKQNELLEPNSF

With TTATAG, the binding signal was 1.13 fold enrichment (6-mer frequency, TF over GST control) in the assay with FLI1; 1.09 fold enrichment (6-mer frequency, TF over GST control) with ELK1; 1.22 fold enrichment (6-mer frequency, TF over GST control) with GABPA; 1.04 fold enrichment (6-mer frequency, TF over GST control) with ERG; 1.2 fold enrichment (6-mer frequency, TF over GST control) in the assay with ELF1; 1.25 fold enrichment (6-mer frequency, TF over GST control) in the assay with EHF. In addition, the binding signal was 1.2 fold enrichment (6-mer frequency, TF over GST control) with SPI1; 1.2 fold enrichment (6-mer frequency, TF over GST control) in the assay with SPIB; 1.03 fold enrichment (6-mer frequency, TF over GST control) with ELK3.

As to ACTCCT, the binding signal with FLI1 was 1.67 fold enrichment (6-mer frequency, TF over GST control); with ELK1, 1.55 fold enrichment (6-mer frequency, TF over GST control); with GABPA, 1.45 fold enrichment (6-mer frequency, TF over GST control); with ERG, 1.45 fold enrichment (6-mer frequency, TF over GST control); with ELF1 it was 1.57 fold enrichment (6-mer frequency, TF over GST control); with EHF it was 1.52 fold enrichment (6-mer frequency, TF over GST control). Also, the binding signal in the assay with SPI1 was 1.42 fold enrichment (6-mer frequency, TF over GST control); with SPIB it was 1.57 fold enrichment (6-mer frequency, TF over GST control); in the assay with ELK3, 1.5 fold enrichment (6-mer frequency, TF over GST control).

AGTATC: the binding signal with FLI1 was 1.09 fold enrichment (6-mer frequency, TF over GST control); in the assay with ELK1, 1.13 fold enrichment (6-mer frequency, TF over GST control); in the assay with GABPA, 1.11 fold enrichment (6-mer frequency, TF over GST control); with ERG it was 1.08 fold enrichment (6-mer frequency, TF over GST control); with ELF1 it was 1.13 fold enrichment (6-mer frequency, TF over GST control); with EHF, 1.19 fold enrichment (6-mer frequency, TF over GST control). The binding signal with SPI1 is 1.13 fold enrichment (6-mer frequency, TF over GST control); in the assay with SPIB it was 1.2 fold enrichment (6-mer frequency, TF over GST control); in the assay with ELK3, 1.17 fold enrichment (6-mer frequency, TF over GST control).

Consider CGACAC, for which the binding signal is 1.18 fold enrichment (6-mer frequency, TF over GST control) in the assay with FLI1; 1.14 fold enrichment (6-mer frequency, TF over GST control) in the assay with ELK1; 1.16 fold enrichment (6-mer frequency, TF over GST control) in the assay with GABPA; 1.23 fold enrichment (6-mer frequency, TF over GST control) in the assay with ERG; 1.24 fold enrichment (6-mer frequency, TF over GST control) in the assay with ELF1; 1.19 fold enrichment (6-mer frequency, TF over GST control) in the assay with EHF. For the same sequence, the binding signal is 1.2 fold enrichment (6-mer frequency, TF over GST control) in the assay with SPI1; 1.25 fold enrichment (6-mer frequency, TF over GST control) in the assay with SPIB; 1.14 fold enrichment (6-mer frequency, TF over GST control) with ELK3.

With GTACTA, the binding signal is 1.16 fold enrichment (6-mer frequency, TF over GST control) with FLI1; 1.06 fold enrichment (6-mer frequency, TF over GST control) with ELK1; 1.12 fold enrichment (6-mer frequency, TF over GST control) with GABPA; 1.07 fold enrichment (6-mer frequency, TF over GST control) with ERG; 1.19 fold enrichment (6-mer frequency, TF over GST control) with ELF1; 1.14 fold enrichment (6-mer frequency, TF over GST control) in the assay with EHF. Besides, the binding signal in the assay with SPI1 was 1.02 fold enrichment (6-mer frequency, TF over GST control); with SPIB, 1.1 fold enrichment (6-mer frequency, TF over GST control); with ELK3, 1.02 fold enrichment (6-mer frequency, TF over GST control).

As to CTAAAA, the binding signal with FLI1 was 1.13 fold enrichment (6-mer frequency, TF over GST control); in the assay with ELK1, 1.12 fold enrichment (6-mer frequency, TF over GST control); with GABPA, 1.18 fold enrichment (6-mer frequency, TF over GST control); in the assay with ERG it was 1.2 fold enrichment (6-mer frequency, TF over GST control); with ELF1, 1.13 fold enrichment (6-mer frequency, TF over GST control); with EHF, 1.1 fold enrichment (6-mer frequency, TF over GST control). Also, the binding signal was 1.26 fold enrichment (6-mer frequency, TF over GST control) in the assay with SPI1; 1.1 fold enrichment (6-mer frequency, TF over GST control) in the assay with SPIB; 1.13 fold enrichment (6-mer frequency, TF over GST control) with ELK3.

Turning to ATGGGC, the binding signal is 1.28 fold enrichment (6-mer frequency, TF over GST control) with FLI1; 1.29 fold enrichment (6-mer frequency, TF over GST control) with ELK1; 1.3 fold enrichment (6-mer frequency, TF over GST control) with GABPA; 1.26 fold enrichment (6-mer frequency, TF over GST control) in the assay with ERG; 1.27 fold enrichment (6-mer frequency, TF over GST control) with ELF1; 1.32 fold enrichment (6-mer frequency, TF over GST control) with EHF. The binding signal with SPI1 is 1.35 fold enrichment (6-mer frequency, TF over GST control); in the assay with SPIB, 1.3 fold enrichment (6-mer frequency, TF over GST control); with ELK3, 1.37 fold enrichment (6-mer frequency, TF over GST control).

Take TCCCAG: the binding signal with FLI1 was 1.05 fold enrichment (6-mer frequency, TF over GST control); with ELK1, 1.09 fold enrichment (6-mer frequency, TF over GST control); in the assay with GABPA, 1.08 fold enrichment (6-mer frequency, TF over GST control); in the assay with ERG it was 1.07 fold enrichment (6-mer frequency, TF over GST control); with ELF1 it was 1.08 fold enrichment (6-mer frequency, TF over GST control); with EHF, 1.1 fold enrichment (6-mer frequency, TF over GST control). Also, the binding signal was 1.11 fold enrichment (6-mer frequency, TF over GST control) with SPI1; 1.08 fold enrichment (6-mer frequency, TF over GST control) in the assay with SPIB; 1.11 fold enrichment (6-mer frequency, TF over GST control) with ELK3.
